In the library only some 3.3% were active in any assay of this set; here they are far more common.
LmPK inh = LmPK (Leishmania mexicana) enzyme inhibition | Q27686 | purified LmPK, Kinase-Glo ATP luminescence, 1 h | Potency, µM (titrated, usually from 57.5 µM), usual class: inhibitors | 290,000 compounds, 0.37% hits
Target sequence (Q27686 whole entry, looked up): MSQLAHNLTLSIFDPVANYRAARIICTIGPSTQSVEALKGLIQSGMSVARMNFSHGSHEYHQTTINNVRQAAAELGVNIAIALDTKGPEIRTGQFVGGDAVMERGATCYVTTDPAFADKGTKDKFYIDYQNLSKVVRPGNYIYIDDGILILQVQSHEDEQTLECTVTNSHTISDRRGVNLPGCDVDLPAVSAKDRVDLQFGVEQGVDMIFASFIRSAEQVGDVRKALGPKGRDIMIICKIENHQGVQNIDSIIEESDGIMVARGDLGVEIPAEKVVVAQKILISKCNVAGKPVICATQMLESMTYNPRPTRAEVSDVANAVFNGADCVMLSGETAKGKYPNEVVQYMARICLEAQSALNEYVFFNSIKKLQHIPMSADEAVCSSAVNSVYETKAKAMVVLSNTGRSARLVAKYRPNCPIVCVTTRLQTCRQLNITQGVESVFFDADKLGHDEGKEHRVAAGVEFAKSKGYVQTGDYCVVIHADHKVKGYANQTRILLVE
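Purified LmPK (0.1 nM) converted ADP (0.1 mM) to ATP with PEP (0.5 mM) in imidazole buffer pH 7.2 with KCl and MgCl2, 1 h at room temperature. ATP was read by Kinase-Glo luminescence; data normalized to uninhibited and no-enzyme controls.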
FBPA Giardia inh = Giardia lamblia aldolase inhibition; purified Giardia FBPA; Potency, µM (series often up to 59.6 µM), actives largely listed as inhibitors; 290,000 compounds, 0.71% hits; AID 2451; further: nearly all actives have a fitted effect of over 55% in size
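40 nM FBPA preincubated 10 min at RT with compound (up to 57.5 uM final), then substrate plus GAPDH/TPI/NAD/arsenate coupling and diaphorase/resazurin added. Fluorescence read after 20 min at RT, 525/598 nm.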
Tb PYK inh = inhibitors of Trypanosoma brucei pyruvate kinase; 410,000 compounds, 0.12% hits; Potency, µM (titrated, usually from 76.8 µM), actives largely listed as inhibitors; Q57TT1; TbPYK enzyme, Kinase-Glo Plus ATP luminescence, 45 min; further: nearly all actives have a fitted effect of over 50% in size
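Enzyme and substrate buffer are dispensed first and compound is pin-transferred. ADP at 130 uM final then starts the reaction, which runs 45 min at room temperature. Detection reagent is added for 10 min before luminescence is imaged.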
Sm TGR inh = S. mansoni TGR enzyme inhibition | Q962Y6 | purified TGR, DTNB reduction, TNB absorbance 405 nm | Potency, µM (top dose mostly 114 µM), most hits filed as inhibitors | 360,000 compounds, 3% hits | AID 485364; further: nearly all actives have a fitted effect of over 60% in size
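First, TGR (20 nM dispensed) and NADPH were mixed with compound. Second, a 15 min room-temperature incubation followed. Third, further NADPH and then DTNB were added to start the reaction. Finally, TNB absorbance was monitored kinetically.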
RE007 growth inh = less growth of the S. pombe RE007 Vpr strain; S. pombe RE007 Vpr strain, BacTiter-Glo ATP luminescence, 24 h; Potency, µM (series often up to 92.2 µM), actives largely listed as inhibitors; 360,000 compounds, 0.21% hits; active means well fitted falling curve with a large enough effect; inconclusive means small, poorly fitted or top-dose-only effect; inactive means no such curve, though single readings can be large or run the other way; further: nearly all actives have a fitted effect of over 50% in size
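Fission yeast RE007 carrying one integrated HIV-1 vpr copy, seeded at OD 0.01 in PMG+AL medium with 23 nL pinned compound. Grown 24 h at 30 degrees; viability read by BacTiter-Glo luminescence after 5 min.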
Of the large screens only hits and unclear results are named; the others gave an inactive call. Unless noted, the call rests on the fitted dose curve; in most records, active means well fitted curve in the direction sought with a large enough effect; inconclusive means small, poorly fitted or top-dose-only effect, or another doubt; inactive means no such curve, though single readings can be large; an effect the other way counts as inactive or inconclusive.

CN(Cc1ccon1)C(=O)CC1C(=O)NCCN1Cc1ccc(F)c(F)c1 (stereo unspecified)	Sm TGR inh inconclusive (no result: FBPA Giardia inh)
CCc1ccc(N2C(=O)NC(=O)/C(=C\C=C\c3ccco3)C2=O)cc1	Sm TGR inh 11µM
O=C(c1ccc(COCC(F)(F)F)o1)N1CCCCCC1	none
O=c1cc(-c2ccccc2)oc2c(O)c(O)ccc12	FBPA Giardia inh 7.9µM (no result: LmPK inh, Tb PYK inh, Sm TGR inh, RE007 growth inh)
CC1Cc2ccccc2N1S(=O)(=O)c1cccc(C(=O)NCc2ccncc2)c1 (stereo unspecified)	none (no result: LmPK inh, FBPA Giardia inh)
Cc1ccc2[nH]c(=O)c(CN(Cc3ccccc3)C(=S)NCCCN(C)C)cc2c1	LmPK inh 16µM
COc1cc(C2C3=C(CC(C)(C)CC3=O)Nc3c2c(=O)[nH]c(=O)n3Cc2ccccc2)ccc1O (stereo unspecified)	Sm TGR inh 50µM
C=CCc1ccc(O)c(-c2ccc(O)c(CC=C)c2)c1	Sm TGR inh 45µM, RE007 growth inh inconclusive
CCOc1ccc(N2C(=O)CC(NC3CCN(C(=O)c4ccc(F)cc4)CC3)C2=O)cc1 (stereo unspecified)	Sm TGR inh 18µM, RE007 growth inh inconclusive
CCS(=O)(=O)c1ncc(Cl)c(C(=O)Nc2ccc(S(=O)(=O)N3CCCC(C)C3)cc2)n1 (stereo unspecified)	Sm TGR inh 0.35µM
COc1ccc2c(=O)c3c(=O)n(Cc4ccco4)c(-c4cc(OC)c(OC)c(OC)c4)nc3oc2c1	Sm TGR inh inconclusive
O=C(O)c1ccccc1-c1ccc(/C=C2\SC(=O)N(c3ccccc3)C2=O)o1	none
COc1ccc2[nH]c3c(c2c1)CCNC3C1CC=C(C)CC1 (stereo unspecified)	none
CC1(c2ccc(Cl)cc2)NC(=O)CS1 (stereo unspecified)	none
O=C1CC(/C=C/c2ccccn2)=Nc2ccccc2N1	Sm TGR inh inconclusive
CC(=NNC(=O)C(C)SC(C)C(=O)NN=C(C)c1cccnc1)c1cccnc1 (stereo unspecified)	none (no result: LmPK inh, FBPA Giardia inh, Sm TGR inh)
O=C(O)CCCNC(=O)/C=C/c1ccco1	Sm TGR inh 4.5µM
CCCCN(C)S(=O)(=O)c1ccc(C(=O)Nc2nnc(-c3cccs3)o2)cc1	none (no result: Tb PYK inh, RE007 growth inh)
C#CCOCCOCCOCCNc1nc(N2CCN(C(=O)CCCCCCCCCCNC(=O)Cn3cc(CCCCCN)nn3)CC2)nc(N2CCN(C(=O)CCCCCCCCCCNC(=O)[C@@H](CCC(=O)O)n3cc(CCCCCN)nn3)CC2)n1	Sm TGR inh 50µM (no result: LmPK inh, FBPA Giardia inh)
S=C(NCc1ccccn1)Nc1ccccc1	none
Oc1c(C=Nc2ccccc2Cl)[nH]c2ccccc12	Sm TGR inh 50µM
NS(=O)(=O)c1ccc(N=Nc2c(O)[nH]c(=S)[nH]c2=O)cc1	none
C#CCOCCOCCOCCNc1nc(N2CCN(C(=O)CCCCCCCCCCNC(=O)[C@H](CO)n3cc(CCCSC)nn3)CC2)nc(N2CCN(C(=O)CCCCCCCCCCNC(=O)[C@@H]([C@H](C)O)n3cc(C)nn3)CC2)n1	Sm TGR inh 45µM (no result: LmPK inh, FBPA Giardia inh, Tb PYK inh, RE007 growth inh)
Cc1cc(CNC(=S)Nc2ccc(S(=O)(=O)Nc3ncccn3)cc2)nn1C	FBPA Giardia inh inconclusive
O=C(CC(SCc1ccco1)c1ccc(O)cc1)c1cccs1 (stereo unspecified)	Sm TGR inh 28µM
COc1ccc(-c2noc(-c3cc(-c4ccc(F)cc4)n[nH]3)n2)cc1	none (no result: LmPK inh, FBPA Giardia inh, RE007 growth inh)
Clc1ccc(N=c2ssnc2Cl)nc1	Tb PYK inh inconclusive, RE007 growth inh inconclusive
O=C1/C(=C/c2ccncc2)SC(=S)N1Nc1ccccc1	Sm TGR inh 3.2µM
Cc1ccc(CNC(=O)C2CCN(S(=O)(=O)c3ccc4c(c3)CC(C)N4C(=O)C3CCC3)CC2)o1 (stereo unspecified)	Sm TGR inh 40µM
Cc1c(C(O)CN2CCN(Cc3ccc4c(c3)OCO4)CC2)c2ccccc2n1C (stereo unspecified)	Sm TGR inh 28µM
Cn1c(=O)cc(OCCCC(=O)NCc2ccco2)c2ccccc21	Sm TGR inh 40µM
O=C(NC1CCCCC1)Oc1cc2oc(=O)sc2cc1Br	Tb PYK inh inconclusive, Sm TGR inh 3.2µM, RE007 growth inh inconclusive
CCOc1ccc(S(=O)(=O)Nc2cc(SCC(=O)O)c(O)c3ccccc23)cc1	LmPK inh 20µM, FBPA Giardia inh 6.3µM, Tb PYK inh inconclusive, Sm TGR inh 7.1µM
Cc1ccc(CNC(=O)Nc2ccccc2)n1C	Sm TGR inh 28µM
CC(=O)NCCC(Cc1ccccc1)c1ccco1 (stereo unspecified)	Sm TGR inh inconclusive
O=C(/C=C\c1ccco1)NC(=S)Nc1ccccc1O	FBPA Giardia inh inconclusive, Sm TGR inh 8.9µM
O=C(CSc1nnc(-c2ccc(O)cc2)n1Cc1ccco1)c1cccs1	Sm TGR inh 25µM
COc1cc(S(=O)(=O)NCCCN2CCOCC2)ccc1-n1cnnn1	FBPA Giardia inh inconclusive
COc1ccccc1NC(CC(=O)c1ccccc1)C(=O)OCC(=O)c1ccc(F)cc1 (stereo unspecified)	Sm TGR inh 20µM
O=C(Cn1nnc(-c2ccccc2F)n1)OCC(=O)c1ccccc1	Sm TGR inh 0.79µM
COc1cccc(CN2CCN(Cc3ccc(O)c(OC)c3)CC2CCO)c1 (stereo unspecified)	Sm TGR inh 35µM
CCCCn1c(N)c(N(Cc2ccccc2OC)C(=O)CN2C(=O)NC3(CCCC3)C2=O)c(=O)[nH]c1=O	Sm TGR inh 56µM (no result: LmPK inh, FBPA Giardia inh)
Cc1cc(C)nc(NC(=O)CN2C(=O)c3ccccc3S2(=O)=O)n1	none (no result: LmPK inh, FBPA Giardia inh)
CCOC(=O)c1c(-c2cccs2)csc1NC(=O)CN1CCOCC1	none
Cc1ccc(S(=O)(=O)N/N=C/c2cc([N+](=O)[O-])ccc2O)cc1[N+](=O)[O-]	Sm TGR inh 28µM
O=c1c2c3nc4ccccc4nc3n(/N=C/c3ccco3)c2ncn1CCC1=CCCCC1	Sm TGR inh 13µM
CC(C)Oc1cccc(C(=O)NC(=S)N2CCN(c3ccc(C(F)(F)F)cc3[N+](=O)[O-])CC2)c1	none
O=C(Cc1ccc(Cl)cc1)Nc1ccc(NC(=O)c2ccccc2)cc1	none
O=C(Nc1ncc(S(=O)(=O)c2ccc([N+](=O)[O-])cc2)s1)c1ccc2ccccc2c1	none
COCCNC(=O)c1ccc(CS(=O)(=O)c2ccccc2OC)o1	Sm TGR inh 32µM
Cc1ccc(Nc2nc(N)nc(CCl)n2)c(C)c1	Sm TGR inh 32µM
CCOC(=O)C1=CC(=C2C(=O)N(CC)C(=S)N(CC)C2=O)c2ccccc2O1	Sm TGR inh 25.1µM
O=C(Nc1ccccc1Cl)c1cnccn1	none
O=[N+]([O-])c1ccc(/C=N/NC2=NS(=O)(=O)c3ccccc32)cc1	none
CCCc1nc2c(=O)n(C)c(=O)nc-2n(C)n1	FBPA Giardia inh 5µM, Sm TGR inh inconclusive
C#CCOCCOCCOCCNc1nc(N2CCN(C(=O)[C@H](CCC(=O)O)n3cc(C(N)Cc4ccc(O)cc4)nn3)CC2)nc(N2CCN(C(=O)[C@H](CCC(=O)O)n3cc(C(N)CC(C)C)nn3)CC2)n1 (stereo partly specified)	Sm TGR inh 35µM
CCN(CC)c1ccc(CNC23CN4CN(CN(C4)C2)C3)cc1	none
COc1ccc(S(=O)(=O)Cc2ccc(C(=O)NCc3cccnc3)o2)cc1	Sm TGR inh 35µM
C#CCn1c(-c2ccccc2)ccc(C#N)c1=O	none

Source: PubChem BioAssay (National Center for Advancing Translational Sciences (NCATS))
